Measurements: PubChem BioAssay (NCI)
Compounds without any hit were thinned out: in the full panel of roughly 79,000, 15% have a hit. The source made the active and inactive calls. Cut-off read from the data, not from the text of the source: active = growth inhibition above about 70%; inactive = the rest.

Assays:
[1] = NCI Yeast Anticancer Drug Screen. Data for the rad50 strain (AID 155);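 note: 0% = growth of vehicle-only cultures of the same strain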; details: S. cerevisiae rad50 strain growth inhibition; at 50.0 µM; stronger effect = higher value
Procedure, shortened: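 Cells are treated with compound, grown, and their growth is then scored against vehicle-only cultures of the same repair-deficient yeast strain.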

[2] = NCI Yeast Anticancer Drug Screen. Data for the mec2-1 strain (AID 157); details: S. cerevisiae mec2-1 strain, at 50.0 µM, stronger effect = higher value
Procedure, shortened: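 Cells of the genetically defined mec2-1 yeast strain are incubated with test compound. Inhibition of growth is calculated against vehicle-treated controls.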

[3] = NCI Yeast Anticancer Drug Screen. Data for the sgs1 mgt1 strain (AID 161);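 note: 0% = growth of cultures given vehicle only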; details: S. cerevisiae sgs1 mgt1 strain, at 50.0 µM, stronger effect = higher value
Procedure, shortened: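 Read-out: growth inhibition vs vehicle controls. Cells: mutant yeast strain deficient in DNA damage repair.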

[4] = NCI Yeast Anticancer Drug Screen. Data for the cln2 rad14 strain (AID 165);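 note: 0% = growth equal to vehicle treated cultures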; details: S. cerevisiae cln2 rad14 strain, at 50.0 µM, stronger effect = higher value
Procedure, shortened: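 The screen exposed genetically defined yeast (cln2 rad14) to test compounds and scored growth inhibition relative to vehicle-treated controls.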

[5] = NCI Yeast Anticancer Drug Screen. Data for the bub3 strain (AID 167); details: S. cerevisiae bub3 mutant strain, at 50.0 µM, stronger effect = higher value
Procedure, shortened: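 Part of a panel of yeast mutants defective in DNA damage repair or cell cycle regulation. Each strain is grown with compound, and inhibition is calculated relative to solvent-treated cultures.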

[6] = NCI Yeast Anticancer Drug Screen. Data for the mlh1 rad18 strain (AID 175); details: S. cerevisiae mlh1 rad18 strain growth inhibition; at 50.0 µM; stronger effect = higher value
Procedure, shortened: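 Compound-treated yeast growth, normalised to vehicle controls. Strain bears defined DNA repair mutations.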

Row | SMILES | growth inhibition [1] | growth inhibition [2] | growth inhibition [3] | growth inhibition [4] | growth inhibition [5] | growth inhibition [6]
1 | CCCCCCNC(=O)NC | -2.3% (inactive) | -11.5% (inactive) | -16.8% (inactive) | -36.2% (inactive) | -21.1% (inactive) | -7.05% (inactive)
2 | CCOc1cc(C(=O)O)cc(OCC)n1 | -0.1% (inactive) | -9.45% (inactive) | 9.2% (inactive) | -29.4% (inactive) | 8.95% (inactive) | 3.05% (inactive)
3 | O=C1NCC2(CCN(CC3COc4ccccc4O3)CC2)N1c1ccccc1 (stereo not drawn) | -23.3% (inactive) | -18.2% (inactive) | -21% (inactive) | -2.95% (inactive) | -3.2% (inactive) | -34.5% (inactive)
4 | CC1=CC(=O)/C(=C/N2CCNC2=S)C(=O)O1 | -24.6% (inactive) | -20.6% (inactive) | 1.3% (inactive) | 5.65% (inactive) | -31.3% (inactive) | 4.7% (inactive)
5 | O=C(O)c1cccc2c1C1CCC2c2cccc(C(=O)O)c21 | -29.2% (inactive) | 0.95% (inactive) | 15.6% (inactive) | 3.05% (inactive) | -2.6% (inactive) | 9.7% (inactive)
6 | COc1ccc(OC)c(CNc2ccc(C(=O)O)cc2)c1 | 11.4% (inactive) | -1.25% (inactive) | 15% (inactive) | -1.9% (inactive) | 6.75% (inactive) | 29.6% (inactive)
7 | CCOC(=O)C(CC(Nc1ccccc1)(c1ccccc1)c1ccccc1)c1ccccc1 (stereo not drawn) | 21.9% (inactive) | -8.3% (inactive) | 4.65% (inactive) | -35.5% (inactive) | -3.45% (inactive) | -0.65% (inactive)
8 | CSC(=S)n1nc(-c2ccccc2)c(N=Nc2cccc(Cl)c2Cl)c1-c1ccccc1 | 90.2% (active) | 95.5% (active) | 94% (active) | 94.5% (active) | 93% (active) | 95.2% (active)
9 | COc1ccc2c3c([nH]c2c1)[C@H]1C[C@H]2[C@H](C[C@@H](O)[C@H](OC)[C@H]2C(=O)O)CN1CC3 | 26.3% (inactive) | 21% (inactive) | -18.9% (inactive) | 1.85% (inactive) | 23.6% (inactive) | 30.4% (inactive)
10 | COC(C)C(NC(=O)C1CCCN1C)C1OC(SCCOC(=O)c2ccccc2O)C(O)C(O)C1O (stereo not drawn) | 8.3% (inactive) | 6.3% (inactive) | -13.6% (inactive) | 13.4% (inactive) | 3.45% (inactive) | 31.6% (inactive)
11 | CCOC(=O)C(C(=O)OCC)C(=O)C(C)(C)C | 25.8% (inactive) | 0.3% (inactive) | 0.7% (inactive) | 11.2% (inactive) | 30.5% (inactive) | 18.9% (inactive)
12 | C1CC2CCC1CN(C1COC(N3CC4CCC(CC4)C3)CO1)C2 (stereo not drawn) | -5.15% (inactive) | 1.55% (inactive) | 9.7% (inactive) | 58.4% (inactive) | 4.9% (inactive) | -0.65% (inactive)
13 | O=C(c1ccccc1)N1OCCC1Nc1ccc(Br)cc1 (stereo not drawn) | -9.85% (inactive) | -7.45% (inactive) | -3.95% (inactive) | 13.6% (inactive) | -15% (inactive) | 3.65% (inactive)
14 | CCN(CC)C(=O)Cc1ccc2c3c(cccc13)CC2 | -2.45% (inactive) | -2.05% (inactive) | -1.75% (inactive) | -0.75% (inactive) | 1.6% (inactive) | 11.6% (inactive)
15 | NC1CC(=O)C(CC2C(=O)CC(N)CC2=O)C(=O)C1 (stereo not drawn) | -1.3% (inactive) | 0.05% (inactive) | 3.35% (inactive) | -1.8% (inactive) | -1.15% (inactive) | -3.65% (inactive)
16 | Cc1ccc(-n2cnc3c(N/N=C4\SCC(=O)N4c4ccccc4)ncnc32)cc1 | 41.2% (inactive) | 17.6% (inactive) | 40.2% (inactive) | 15.1% (inactive) | 49.2% (inactive) | 35% (inactive)
17 | Cc1ccc(S(=O)(=O)Oc2cc(-c3ccccc3)nc3ccccc23)cc1 | 5.35% (inactive) | -7.25% (inactive) | 2.95% (inactive) | 11.7% (inactive) | 27.6% (inactive) | 9.85% (inactive)
18 | CCCCCCCCNC(=O)/C(=C\c1ccc(/C=C(/NC(=O)c2ccccc2)C(=O)NCCCCCCCC)cc1)NC(=O)c1ccccc1 | -14% (inactive) | -23.4% (inactive) | -20.4% (inactive) | 11.7% (inactive) | -17.9% (inactive) | -4% (inactive)
19 | O=C1/C(=C\C=C\c2ccccc2)CCC/C1=C/C=C/c1ccccc1 | 15.3% (inactive) | 5.05% (inactive) | 5.7% (inactive) | 20.8% (inactive) | 34% (inactive) | 3.1% (inactive)

Row | SMILES | growth inhibition [1] | growth inhibition [2] | growth inhibition [3] | growth inhibition [4] | growth inhibition [5] | growth inhibition [6]
20 | COc1ccccc1C/C(=N/O)c1ccccc1OC | 3.65% (inactive) | -2.8% (inactive) | 14.1% (inactive) | 15.6% (inactive) | -3.8% (inactive) | 4.35% (inactive)
21 | Cn1c2ccccc2c2nn3cnnc3nc21 | 18.1% (inactive) | 41.3% (inactive) | -3.3% (inactive) | 25.5% (inactive) | 22.1% (inactive) | -1.95% (inactive)
22 | Cc1ccc(C(=N)c2ccccc2Cc2cccc3ccccc23)c2ccccc12 | 12.4% (inactive) | -22.1% (inactive) | -30.2% (inactive) | -36.9% (inactive) | -34.4% (inactive) | -15.6% (inactive)
23 | COc1cc(C2(C)SCCCS2)c(I)c(OC)c1OC | -8.55% (inactive) | -3.05% (inactive) | -8.15% (inactive) | 13.2% (inactive) | 2.85% (inactive) | -14.4% (inactive)
24 | CCC[CH2][Sn]([CH2]CCC)([O]C(=O)c1cccc(F)c1F)[O][Sn]([CH2]CCC)([CH2]CCC)[O]C(=O)c1cccc(F)c1F | 89.4% (active) | 91.5% (active) | 91.2% (active) | 88.5% (active) | 90% (active) | 86% (active)
25 | Brc1ccc(-c2[nH]c3ccccc3c2N=Nc2ccccc2)cc1 | 0.85% (inactive) | -9.6% (inactive) | 6.45% (inactive) | -7% (inactive) | -11.1% (inactive) | -56.7% (inactive)
26 | O=C(CC[N+](=O)[O-])OCC1OC(OC(=O)CC[N+](=O)[O-])C(O)C(O)C1O (stereo not drawn) | 23% (inactive) | 0.85% (inactive) | 28.4% (inactive) | 34.1% (inactive) | 14.8% (inactive) | 38.8% (inactive)
27 | C/C=C(/C)C(=O)O[C@H]1C(C)=C[C@]23C(=O)[C@@H](C=C(COC(C)=O)[C@@H](O)[C@]12O)[C@H]1[C@@H](C[C@H]3C)[C@@]1(C)OC(=O)/C(C)=C\C | 58.7% (inactive) | 60.4% (inactive) | 60.6% (inactive) | 76.3% (active) | 56.8% (inactive) | 59.2% (inactive)
28 | CCC/C=C(/C=N/Nc1ccc([N+](=O)[O-])cc1[N+](=O)[O-])CC | 16.4% (inactive) | -10.7% (inactive) | -7.8% (inactive) | 32.6% (inactive) | 0.75% (inactive) | 4.05% (inactive)
29 | O=C(c1ccc(Cl)cc1)c1ccc2ccccc2c1 | -5.3% (inactive) | -8.6% (inactive) | 5.35% (inactive) | -3.4% (inactive) | 7.8% (inactive) | 4.1% (inactive)
30 | NC(C(=O)O)C1CCCC1 (stereo not drawn) | 2.8% (inactive) | -5.1% (inactive) | -20.8% (inactive) | -14% (inactive) | -92.8% (inactive) | 7.6% (inactive)
31 | COc1ccccc1C(=O)N/N=C/c1ccncc1 | -2.85% (inactive) | 24.5% (inactive) | 5.7% (inactive) | -5.7% (inactive) | 20.2% (inactive) | 9.8% (inactive)
32 | COc1ccc(N2C(=O)CSC2=S)cc1 | 58.6% (inactive) | 0% (inactive) | 24.1% (inactive) | -9.15% (inactive) | -4.85% (inactive) | 33.1% (inactive)
33 | CCOC(=O)C1=CC(C)(C(=O)OCC)Nc2c(nc(SC)[nH]c2=O)N1 (stereo not drawn) | -30.9% (inactive) | -24.7% (inactive) | -14.7% (inactive) | 9.05% (inactive) | -11.8% (inactive) | 2.5% (inactive)
34 | O=[N+]([O-])c1ccc(-c2ccc(-c3ccccc3)cc2)cc1 | -1.8% (inactive) | -12.7% (inactive) | 5.35% (inactive) | -15.4% (inactive) | -10.7% (inactive) | -3.6% (inactive)
35 | C/C(=N\Nc1ccc2ccccc2n1)c1ccccc1O | -19% (inactive) | -25.4% (inactive) | -37.3% (inactive) | -25.8% (inactive) | -66.5% (inactive) | -3.5% (inactive)
36 | O=C1C2C3CCC(C3)C2C(=O)C2C3CCC(C3)C12 (stereo not drawn) | -1.6% (inactive) | -12.7% (inactive) | -9.95% (inactive) | -8.45% (inactive) | 8.75% (inactive) | 6.65% (inactive)
37 | O=c1oc2ccc(Br)cc2cc1CCS | 9.9% (inactive) | 21.2% (inactive) | -4.7% (inactive) | 10.8% (inactive) | 9.55% (inactive) | -9.35% (inactive)
38 | CCCCCCCCCCCC[N+]1(C)CCS(=O)CC1 (stereo not drawn) | 84.7% (active) | 84.3% (active) | 80% (active) | 70.7% (active) | 63.4% (inactive) | 85.3% (active)
